Assay outcomes: PubChem, Small Molecule Screening Facility, UW Madison
Only a selection was taken, and hits are over-represented in it overall.
RMI-FANCM inh = inhibitors of human RMI core complex binding to FANCM MM2 | Fluorescence polarization, RMI core complex with F-MM2 peptide; active compounds read low | FP signal (polarization) at 33 µM | 0.58% of 70,000 active | AID 1159607; in the data active means FP signal below about 40
Each line names hits and unclear results; the compound was inactive in the other large screens.

O=C1NC(=Nc2ccccc2)S/C1=C/C=C/c1ccco1	RMI-FANCM inh 27
COc1cc(C(=O)O/N=C\c2ccccc2OC(F)(F)F)cc(OC)c1OC	none
CCOc1ccc(N=C2NC(=O)S/C2=C\C=C\c2ccccc2)cc1	none
COc1cccc(C(=O)Nc2sc(C)c(C)c2C(N)=O)c1OC	none
COc1ccc(Cl)c2sc(N3CCN(C(=O)c4cccc(S(C)(=O)=O)c4)CC3)nc12	none
COc1ccc(C(=O)CN2CCN(CCN3C(=O)c4cccc5cccc(c45)C3=O)CC2)cc1	RMI-FANCM inh 25
c1cn2c(n1)NCC2	RMI-FANCM inh -22
O=C(CSc1ccc([N+](=O)[O-])cc1[N+](=O)[O-])Nc1cccc(C(F)(F)F)c1	RMI-FANCM inh 14
O=C(CSc1nccc(-c2cccs2)n1)N1CCOCC1	none
CN(C)c1ccc(C2=CC(C3CC3)=C(C#N)C(=C(C#N)C#N)N2)cc1	RMI-FANCM inh 31
CN(C)C(CNC(=O)c1cccs1)c1cccc2ccccc12 (stereo not drawn)	none
COc1ccc(CC(=O)NCC(c2ccsc2)N2CCCC2)cc1 (stereo not drawn)	none
COc1ccccc1NC(=O)N1CCn2cccc2C1c1ccc(Br)cc1 (stereo not drawn)	none
O=C(C1=C(Cl)c2cccc3cccc(c23)C1=O)c1ccccc1	none
Cc1[nH]c2ccccc2c1C(c1ccc(OC(F)F)cc1)c1c(C)[nH]c2ccccc12	none
CCOC(=O)N1CCN(CC(O)COc2ccc(-c3ccccc3)cc2)CC1 (stereo not drawn)	none
O=C(CSc1nnc(-c2ccc(F)cc2)o1)N1CCc2ccccc21	none
CCOC(=O)Cn1cnc2c(oc3nc(-c4ccccc4)cc(-c4ccccc4)c32)c1=O	none
CCOC(=O)N1CCN(C(=O)CSc2nc3c(c(=O)n2-c2ccc(OCC)cc2)SCC3)CC1	none
CCCc1noc(C)c1C(=O)O	RMI-FANCM inh -5
CC(C)S(=O)(=O)c1cccc(C(=O)Nc2ccc3c(c2)C(=O)NC3=O)c1	none
NNC(=O)c1nn(-c2ccccc2)c(=O)c2c(N)scc12	RMI-FANCM inh 24
Cc1ccc(C)n1CCNc1ccc(C(F)(F)F)cc1[N+](=O)[O-]	none
O=C(NCc1nnc(SCC(=O)N2CCc3ccccc32)o1)c1cccc(C(F)(F)F)c1	none
O=C(Nc1scc2c(C(=O)O)nn(-c3ccc(C(F)(F)F)cc3)c(=O)c12)c1c(F)cccc1Cl	none
O=C(Nc1ccc2c(c1)CN(C(=O)c1ccccc1)CC2)c1ccc(F)cc1	none
COc1cccc2c1C(=O)c1c(O)c3c(c(O)c1C2=O)C[C@@](O)(C(C)=O)C[C@@H]3O[C@H]1C[C@H](N)[C@H](O)[C@H](C)O1	none
Cc1coc(C)c1C(=O)O	none
COc1cc(C(=O)Oc2c(Cl)cc(Cl)cc2C=Nc2cc(C)c(C)cc2C)cc(OC)c1OC	none
O=C(Nc1c(F)cccc1F)N1CCn2cccc2C1c1cccnc1 (stereo not drawn)	none
Cc1nc2cc3ccccc3cc2c(=O)n1/N=C\N(C)C	RMI-FANCM inh 8
Cc1ccc(Cl)cc1NC(=O)Cn1cnc2c(sc3cccc(F)c32)c1=O	none
C(=NCc1ccccc1)c1ccc2c(c1)OCO2	none
O=C(NCCNc1ccc(C(F)(F)F)cc1[N+](=O)[O-])c1cccs1	none
O=C(c1cc2ccccc2o1)N(CCn1cccn1)c1nc2c(Cl)cccc2s1	none
COC(=O)c1c(C)[nH]c(C(=O)CSc2nc3sc(C)c(C)c3c(=O)n2-c2ccccc2)c1C	none
CC(C)(C)SCCSCCS(=O)(=O)CCSCCSC(C)(C)C	none
COCCN1CCCc2ccc(NS(=O)(=O)Cc3cccc(C)c3)cc21	RMI-FANCM inh 0
Cc1ccc2nc(C)c(NC(=O)c3ccc4ccccc4n3)c(=O)n2c1	none
CC(=O)[C@]1(O)Cc2c(O)c3c(c(O)c2[C@@H](O[C@H]2C[C@H](N)[C@H](O)[C@H](C)O2)C1)C(=O)c1ccccc1C3=O	none
CCOC(=O)N1CCN(C(c2ccncc2)c2c(C)[nH]c3ccccc23)CC1 (stereo not drawn)	none
CCC(=O)Nc1nc2cc3c(cc2s1)OCCO3	none
O=C(CCc1csc(NC(=O)c2ccc[nH]c2=O)n1)NCCC1=CCCCC1	none
Cc1ccc(-c2ccc(=O)n(Cc3nc(-c4cccc(Br)c4)no3)n2)cc1	none
Cc1cc(Sc2nnc(N=CN(C)C)s2)c2ccccc2n1	none
Cc1cc(O)c2c(CN3CCN(Cc4ccc5c(c4)OCO5)CC3)cc(=O)oc2c1	none
N#Cc1ccc(Cl)nn1	none
Cc1ccc(S(=O)(=O)n2ccn(C(=O)C(C)Oc3ccccc3)c2=O)cc1 (stereo not drawn)	none
CC(=O)c1cccc(NC(=O)C2CCCN(c3ccc(-c4ccccc4)nn3)C2)c1 (stereo not drawn)	none
CN=C1SC(CC(=O)Nc2ccc(C)cc2Br)C(=O)N1C (stereo not drawn)	none
O=C(CSc1nnc(NC(=O)c2ccc(Cl)cc2Cl)s1)NCc1ccco1	none
N#Cc1c(-c2ccco2)c2c([nH]c1=O)-c1ccccc1CC2	none
O=C(OCCOc1ccc(Cl)cc1Cl)c1ccccc1Cl	none
Cc1ccc2oc3nc(N)c(C#N)cc3c(=O)c2c1	RMI-FANCM inh 5
CC(/C=C1\SC(=O)N(CC(=O)Nc2ccc(O)cc2)C1=O)=C\c1ccccc1	none
COc1cn(CC(=O)NCc2ccc(C)cc2)c(CN2CCC(C)CC2)cc1=O	none
COc1ccc(C(=O)CSc2cc(C)c(C#N)c3nc4ccccc4n23)cc1OC	RMI-FANCM inh 30
CCOC(=O)c1nn(-c2cccc(F)c2)c(=O)c2c(NC(=O)c3c(-c4ccccc4Cl)noc3C)scc12	none
Clc1ccc(-c2cnn3c(-n4ccnc4)cc(-c4ccccc4)nc23)cc1	none
NNc1nc2cc3c(cc2s1)OCCO3	RMI-FANCM inh -6
COc1ccc(Cc2cnc(NC(=O)/C=C/c3ccc([N+](=O)[O-])cc3)s2)cc1	none
Cc1c(C)c2c(c(C)c1O)CCC(C)(C(=O)O)O2 (stereo not drawn)	RMI-FANCM inh 1
CC(/C=C1\SC(=S)N(CC(=O)Nc2ccc(C(=O)O)c(O)c2)C1=O)=C\c1ccccc1	RMI-FANCM inh 19
CCC(CC)COC(=O)C(C#N)c1nc2ccccc2nc1N1CCCCC1 (stereo not drawn)	none
CCOc1ccc(-c2c(C#N)c(N)nc(SCC(=O)c3ccc([N+](=O)[O-])cc3)c2C#N)cc1	none
Clc1ccc(-c2ccc3c4ccccc4cc-3o2)cc1	none
COc1ccc(OCC(O)Cn2c(N3CCCCCC3)nc3c2c(=O)[nH]c(=O)n3C)cc1 (stereo not drawn)	none
COc1ccc(N2CCN(Cc3cc(=O)oc4c3ccc3ccccc34)CC2)cc1	none
O=C(Nc1ccc(F)c(Cl)c1)C1CCN(c2ccc(-c3ccco3)nn2)CC1	none
Cc1cc(-c2nc3cccnc3s2)ccc1NC(=O)c1ccc2ccccc2n1	RMI-FANCM inh 1
COc1ccc(CCNc2cc(C)c(C#N)c3nc4ccccc4n23)cc1OC	none
CNC(=O)c1c(NC(=O)c2ccc(C(=O)c3ccccc3)cc2)sc2c1CCCCC2	none
O=C(Nc1cnc2ccccc2c1)C1CCN(c2ccc(-c3ccco3)nn2)CC1	RMI-FANCM inh 26
Fc1ccc(-n2ncc3c(NCCc4c[nH]c5ccccc45)ncnc32)cc1	none
